The results in this text go back to PubChem BioAssay AID463082 (The Scripps Research Institute Molecular Screening Center, 2010).

Hit rate of the full screen: of about 330,000 compounds, about 4,900 (1.5%) were called active.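 Rule for the calls: active = inhibition above the mean inhibition across the screen plus 3 SD (cut at about 25% in these data); inactive = the rest.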 The list comes from a sample in which actives are over-represented; it also holds similar structures and randomly drawn compounds.

The target in the experiment is Platelet-activating factor acetylhydrolase (Homo sapiens) (UniProt Q13093). Nature of the experiment: inhibition of plasma PAF acetylhydrolase – biochemical, fluorescence polarization, human, primary screen (AID 463082).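 Note: inhibitors block binding of the rhodamine activity-based probe so polarization drops; 0% = enzyme with DMSO and 100% = wells lacking pPAFAH.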 The conditions noted are these: recombinant pPAFAH, FP-rhodamine probe fluorescence polarization; at 3.39 µM; active compounds read high. On the technique in general: In fluorescence polarisation assays a small probe gives low polarisation when free and higher when bound to something large.
Sequence of Platelet-activating factor acetylhydrolase (Homo sapiens) (Q13093 whole entry, looked up): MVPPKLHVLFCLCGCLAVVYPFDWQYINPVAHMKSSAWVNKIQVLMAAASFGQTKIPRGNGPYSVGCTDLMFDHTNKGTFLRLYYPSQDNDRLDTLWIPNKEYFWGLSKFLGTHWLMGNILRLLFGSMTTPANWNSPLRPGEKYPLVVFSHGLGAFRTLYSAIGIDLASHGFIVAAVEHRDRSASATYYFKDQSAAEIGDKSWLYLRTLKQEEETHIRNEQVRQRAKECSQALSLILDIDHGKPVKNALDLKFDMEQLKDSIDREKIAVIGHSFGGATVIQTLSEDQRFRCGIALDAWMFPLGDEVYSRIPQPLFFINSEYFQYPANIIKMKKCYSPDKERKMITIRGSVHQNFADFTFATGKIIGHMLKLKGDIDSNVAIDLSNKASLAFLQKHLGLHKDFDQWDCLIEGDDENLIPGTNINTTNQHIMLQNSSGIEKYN
As a reminder, the inhibition is the change of the read-out against control, counted positive when it falls. For `COCCNC(=O)Nc1ccc2nc(-c3ccco3)c(-c3ccco3)nc2c1`, the inhibition is 75.6% (active).

For `CCN1C(=O)[C@@H]2[C@@H](c3ccc(-c4ccc(OC)cc4)c(OC)c3)N3CCC[C@@]3(C(=O)OC)[C@@H]2C1=O`, the inhibition is 2.25% (inactive).

As to `Cn1c2ccccc2c2cc(/C=C(\NC(=O)c3ccccc3)C(=O)NCC(=O)O)ccc21`, the inhibition is 24.7% (active).

For the molecule `Cc1ccc(C)c(S(=O)(=O)Nc2cc(C)on2)c1`, the inhibition was -1.93% (inactive).

Consider `Cc1ccc(C(=O)O)cc1-c1ccc(/C=C2\SC(=O)N(CC(=O)Nc3ccc4c(c3)OCO4)C2=O)o1`, for which the inhibition was 30.2% (active).

In the case of `N#CC(Cc1cc2ccccc2n1S(=O)(=O)c1ccccc1)OCc1ccccc1` (stereo not given), the inhibition is 3.57% (inactive).

Regarding `COc1ccc(CNC(=O)/C(C#N)=C/c2cccc(OC)c2OC)cc1`, the inhibition was -1.57% (inactive).

Turning to `CCOC(=O)C(CCOc1cccc(CC)c1)C(=O)OCC`, the inhibition was 5.98% (inactive).

On to `CCS(=O)(=O)c1ccc(-c2cccc(NC(=O)c3ccc(Br)o3)c2)nn1`, for which the inhibition is -0.56% (inactive).

On to `O=C(O)C(c1ccccc1)N1C(=O)/C(=C\c2ccc(-c3cccc(Cl)c3)o2)SC1=S` (stereo not given), for which the inhibition was 70.4% (active).

As to `Cc1ccccc1NC(=O)c1cc(S(=O)(=O)Nc2cccc(C(=O)O)c2)ccc1Cl`, the inhibition was 2.58% (inactive).

For the molecule `COC(=O)CCCC1=CC2=CC(=O)C(C)(OC(=O)c3cccs3)C(=O)C2=CN1c1cccc(C#N)c1` (stereo not given), the inhibition is 7.86% (inactive).

In the case of `COc1cc(CN2CCC(C(N)=O)CC2)ccc1OCc1ccccc1`, the inhibition was 0.32% (inactive).

As to `COC(=O)c1onc(-c2c(OC)cc(OC)cc2OC)c1C(=O)OC`, the inhibition is -0.73% (inactive).

Consider `CCN(CC)S(=O)(=O)c1cc([N+](=O)[O-])ccc1NNC(=O)Nc1ccccc1`, for which the inhibition was 12% (inactive).

Take `CCOC(=O)c1ccc(NC(=O)C2CC(=O)N(c3ccc4c(c3)OCCO4)C2)cc1` (stereo not given): the inhibition is 29.3% (active).

For the molecule `CN1C(=O)/C(=C/c2ccco2)SC1=Nc1cccc(C(=O)O)c1`, the inhibition was 25.1% (active).

Regarding `Oc1ccc2ccccc2c1N=Nc1nccs1`, the inhibition is 17.6% (inactive).

On to `COCCN1C(=O)C(=O)/C(=C(/O)c2ccc(S(=O)(=O)N3CCCCC3)cc2)C1c1ccc(OC)c(OC)c1` (stereo not given), for which the inhibition was -2.4% (inactive).

With `O=C(CNC(=O)c1n[nH]c2ccccc12)Nc1cc(Cl)ccc1Cl`, the inhibition is -4.9% (inactive).

For the molecule `CCCCOc1ccc(N(CC(=O)NCC2CCCO2)C(=O)CCC(=O)Nc2cc(C)ccn2)cc1` (stereo not given), the inhibition was 10.7% (inactive).

For the molecule `Cc1noc(C)c1C(=O)OC(C)C(=O)Nc1ccc2c(c1)OCO2` (stereo not given), the inhibition was 1.18% (inactive).

As to `Cc1cnc(C)c(N2CCN(C(=O)C3CCC(=O)N(CCc4cccc(F)c4)C3)CC2)n1` (stereo not given), the inhibition is 4.96% (inactive).

As to `CSc1ccc(CNC(=O)c2ccc(NC(=O)C3=CSCCO3)cc2)cc1`, the inhibition is -5.55% (inactive).

For the molecule `Cc1ccc(S(=O)(=O)Oc2ccc(/C=N/NC(=O)c3c(Cl)cnn3C)cc2)cc1`, the inhibition is 4.46% (inactive).

In the case of `CC(C)(C)NC(=O)NC(=O)COC(=O)CCC1CCCCC1`, the inhibition is 29.9% (active).

For `CC(C)C(=O)Nc1oc(-c2ccccc2)cc1C#N`, the inhibition is -0.35% (inactive).

For `COCCn1c(SC(C)C(=O)NC2CC2)nnc1-c1cccc(C)c1` (stereo not given), the inhibition is -1.49% (inactive).

Take `Cc1ccc(S(=O)Cc2ccc(C(=O)N3CCN(C4CCCCC4)CC3)o2)cc1` (stereo not given): the inhibition was 4.39% (inactive).

Turning to `COc1cc(OC)c(/C=N/NC(=O)c2ccc([N+](=O)[O-])cc2)cc1Br`, the inhibition was 2.36% (inactive).

Take `O=C(COC(=O)COc1cccc(F)c1)NCC1CCCCC1`: the inhibition is 7.16% (inactive).

For the molecule `Cc1ccc(/C=N/NC(=S)Nc2cccc(S(=O)(=O)N(C)C)c2)o1`, the inhibition was 6.2% (inactive).

For the molecule `COc1ccccc1C(=O)Nc1cccc(C(=O)N2CCOCC2)c1`, the inhibition is -0.6% (inactive).

On to `CC(=O)Nc1ccc(Oc2ccc3c(c2)C(=O)NC3=O)cc1`, for which the inhibition was -0.12% (inactive).

Regarding `O=C(COC(=O)CC1CC2CCC1C2)NC(=O)NC1CCCC1` (stereo not given), the inhibition was 2.89% (inactive).

On to `CCN(C(=O)c1cc([N+](=O)[O-])ccc1NCc1cccnc1)c1ccccc1`, for which the inhibition is -0.13% (inactive).

In the case of `COc1ccccc1NC(=O)CCSc1nnc(-c2ccc(O)cc2)o1`, the inhibition was -1.64% (inactive).

Take `Cc1ccc(N=Cc2c(O)cc(C)oc2=O)c(C)c1`: the inhibition was -5.2% (inactive).

Regarding `N#CC1(NC(=O)COC(=O)Cc2n[nH]c(=O)c3ccccc23)CCCCC1`, the inhibition is 0.43% (inactive).

On to `Cc1coc2c(O)cc3c(c12)OC1(N2CCCCC2)C(=O)NCCCC31` (stereo not given), for which the inhibition was 27.6% (active).

For the molecule `CC(=O)Nc1ccccc1OC(=O)N1CCOCC1`, the inhibition was -0.96% (inactive).

As to `Fc1ccc(-n2c(Cc3ccccc3)nnc2SCc2nc(-c3ccc(Cl)cc3)no2)cc1`, the inhibition is 8.28% (inactive).

For the molecule `O=C(CCCN1C(=O)/C(=C\c2ccco2)SC1=S)Nc1cccc2ccccc12`, the inhibition was 27.9% (active).

`O=C(CCCN1C(=O)CCC1=O)Nc1ccc(Cl)c(C(F)(F)F)c1`: the inhibition was 5.28% (inactive).

As for `COCCN1C(=O)C(=O)/C(=C(/O)c2ccc(S(=O)(=O)N3CCOCC3)cc2)C1c1ccc(OC)c(OC)c1` (stereo not given), the inhibition was 0.25% (inactive).

As for `CCC1(CC)C(=O)C2=C3C1[C@H](C(=O)OC)C=C(C(=O)OC)C[C@H]3[C@H]1C(=O)N(Cc3ccccc3)C(=O)[C@H]1[C@H]2C` (stereo not given in full), the inhibition was 9.48% (inactive).

Consider `O=c1oc2ccc(C#CC3(O)CCCCC3)cc2cc1-n1cc(-c2ccsc2)nn1`, for which the inhibition was -0.61% (inactive).

Turning to `CCOC(=O)C(C)Oc1cccc2c(=O)n(CC(=O)NCCc3ccc(OC)c(OC)c3)ccc12` (stereo not given), the inhibition is 0.87% (inactive).

For `CCOC(=O)CNC(=O)CSc1ncccc1-c1nc2ccccc2[nH]1`, the inhibition is 3.09% (inactive).

As to `Cc1cccc(CCNS(=O)(=O)c2ccc(S(=O)(=O)NC3CCCC3)cc2)c1`, the inhibition was 27.3% (active).

As for `C=CCNC(=O)COC(=O)c1ccccc1C(=O)N(C)C1CCCCC1`, the inhibition is -0.67% (inactive).

With `CC(=O)N1c2ccc(S(=O)(=O)NCCC(=O)N(C)C3CCCCC3)cc2CC1C` (stereo not given), the inhibition was 1.62% (inactive).

Take `COc1ccc(-n2cnnc2SCC(=O)Nc2cccc(S(N)(=O)=O)c2)cc1`: the inhibition was 3.84% (inactive).

Consider `COc1ccc(-c2n[nH]c(C)c2-c2ccccc2OC)c(O)c1`, for which the inhibition is 4.94% (inactive).

As to `O=C(NCc1cccc(Cl)c1)C1CCN(c2nnc(N3CCCC3=O)s2)CC1`, the inhibition was 3.53% (inactive).

Take `COc1ccc(NC(=O)COC(=O)c2ccc(NS(=O)(=O)/C=C/c3ccccc3)cc2)cc1`: the inhibition was 33.1% (active).

Regarding `CC(Oc1ccc(Br)cc1)C(=O)NCC(c1ccco1)N1CCCCC1` (stereo not given), the inhibition is 1.84% (inactive).

In the case of `Cc1cc(O)c(C(=O)/C=C/c2c(F)c(F)c(F)c(F)c2F)c(=O)o1`, the inhibition is 27.7% (active).

Turning to `Cc1ccc(C(=O)OCC(=O)NC(=O)Cc2ccccc2)c(O)c1`, the inhibition is 5.13% (inactive).

Regarding `COc1ccc(C2C(C#N)=C(N)Oc3cc(N)ccc32)cc1OC` (stereo not given), the inhibition is 26% (active).
